The source made the active and inactive calls.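 The calls were made as follows: active = compound whose NMR saturation transfer difference test with menin is positive, showing direct binding to the protein; inactive = the rest.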
Target: Menin (Homo sapiens) (UniProt O00255)
Experiment: Confirmation of Inhibitors Targeting the Menin-MLL Interaction in MLL Related Leukemias: NMR spectroscopy to verify direct binding of compounds to menin
Conditions: purified menin, NMR STD binding, 100 uM
Excerpt: qHTS Assay for Inhibitors Targeting the Menin-MLL Interaction in MLL Related Leukemias NIH Chemical Genomics Center [NCGC] NIH Molecular Libraries Probe Centers Network [MLPCN] MLPCN Grant: MH084875-01A1 Assay Submitter (PI): Jolanta Grembecka, Tomasz Cierpicki, University of Virginia Translocations of the MLL (Mixed Lineage Leukemia) gene are frequently found in human leukemias affecting both children and adults. Fusion of MLL to one of more than 60 genes results in generation of oncogenic proteins upregulating Hox genes, which are vital to blood cell development. Patients harboring fusion of the MLL gene suffer from aggressive leukemias and respond poorly to available therapies. All of the oncogenic fusion proteins have a preserved N-terminal fragment of MLL that has been identified to interact with menin. It has been recently discovered that association with menin is critical to the leukemogenic activity of the MLL fusion oncoproteins. Selective targeting of the menin-MLL interaction could provide an attractive therapeutic approach to develop novel drugs for MLL-related leukemias. Small molecules blocking the menin-MLL interaction should reverse the oncogenic potential of MLL fusion proteins. We have developed and optimized a fluorescence polarization-based assay for the identification of Menin-MLL inhibitors. The assay was run employing two different MLL-derived peptides. […]

Chain of Menin (Homo sapiens) (O00255 whole entry, looked up): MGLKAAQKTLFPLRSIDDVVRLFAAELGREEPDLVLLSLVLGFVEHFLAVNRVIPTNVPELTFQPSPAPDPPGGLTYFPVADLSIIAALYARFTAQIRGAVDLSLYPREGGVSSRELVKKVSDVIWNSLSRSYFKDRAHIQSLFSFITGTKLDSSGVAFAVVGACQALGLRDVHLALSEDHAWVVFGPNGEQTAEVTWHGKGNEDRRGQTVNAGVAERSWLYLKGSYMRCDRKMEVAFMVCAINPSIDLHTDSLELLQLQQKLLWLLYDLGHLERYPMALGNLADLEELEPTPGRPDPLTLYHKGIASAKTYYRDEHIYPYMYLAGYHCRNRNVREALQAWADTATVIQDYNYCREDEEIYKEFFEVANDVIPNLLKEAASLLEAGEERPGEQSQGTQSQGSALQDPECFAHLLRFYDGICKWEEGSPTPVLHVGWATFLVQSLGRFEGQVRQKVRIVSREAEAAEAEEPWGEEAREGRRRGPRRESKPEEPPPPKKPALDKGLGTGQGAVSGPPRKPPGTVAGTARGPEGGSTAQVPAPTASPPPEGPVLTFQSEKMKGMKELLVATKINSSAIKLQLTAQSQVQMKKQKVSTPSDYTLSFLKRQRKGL

Row | SMILES | outcome
1 | c1cc2cc(c1)C[n+]1ccc(c3ccccc31)NCc1ccc(cc1)CNc1cc[n+](c3ccccc13)C2 | inactive; negative
2 | CCCCn1c(=O)c(C(=O)Nc2ccsc2C(=O)OC)c(O)c2ccccc21 | inactive; negative

From PubChem BioAssay AID2781 (National Center for Advancing Translational Sciences (NCATS), 2010)
